# Data from PubChem BioAssay (NCATS).
# Values joined by “and” are separate entries in the source; they are usually repeats but may differ in a detail not shown here. Identical values can stand only once. Unmarked numbers belong to inactive results. Records with an inconclusive call do not appear. A call without a number means that no potency is given here. Active and inactive are the calls of the source. Calls come from the whole dose curve; as a rule, active = well fitted curve in the direction sought with a large enough effect; inconclusive = small, poorly fitted or top-dose-only effect, or another doubt; inactive = no such curve, though single readings can be large; an effect the other way counts as inactive or inconclusive. Where a SMILES comes first, the peptide text is derived from it. [ ]: non-standard residue; d: D form. pGlu = O=C1CC[C@@H](C(=O)O)N1; Thz = O=C(O)[C@@H]1CSCN1
# Columns and labels:
# [1] = qHTS Assay for Identifying Gametocytocidal Compounds (AID 743244); note: potency is the fitted concentration of half-maximal effect;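 for max response: actives lower the fluorescent signal which means gametocytes are killed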; settings: P. falciparum 3D7 stage III-V gametocytes, alamarBlue, 72 h; max response: hits give low values
# Outline: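 Viability read-out was resazurin reduction (alamarBlue, 24 h) measured at Ex 525/Em 598 nm. Beforehand, late-stage (III-V) 3D7 P. falciparum gametocytes at 20,000 cells/well were incubated with compound 72 h at 37C under 5% CO2.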
# [2] = qHTS assay to identify small molecule inhibitors of chordoma cells - UCH-2 (AID 1259356); note: potency is the fitted concentration of half-maximal effect
# [3] = qHTS assay to identify small molecule inhibitors of chordoma cells - UCH-1 (AID 1259355); note: nearly all actives have a fitted effect of over 55% in size; note: potency is the fitted concentration of half-maximal effect; series mostly up to about 46 µM
# Outline: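 Screening used approved and investigational drugs in 15-point titration against 800 seeded cells per well. A fixed combination of auranofin with camptothecin, doxorubicin, rubitecan and topotecan followed compound addition, and growth was scored by CellTiter-Glo after 48hr.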
# [4] = qHTS assay for cell viability of HEK293 cells (AID 743288); settings: ATP luminescence (CellTiter-Glo), 18 h; max response: hits give low values; note: nearly all actives have a fitted effect of over 50% in size; note: potency is the fitted concentration of half-maximal effect
# Outline: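 Readout is luciferase-coupled ATP content (CellTiter-Glo luminescence, 30 min room temperature) as a measure of metabolically competent cells. Parental HEK293 cells were plated 5 h or more before compound addition, then treated 18 h at 37 C.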
# [5] = qHTS assay for cell viability of the p53RE-bla HCT-116 cell line (AID 743292); note: nearly all actives have a fitted effect of over 55% in size; note: potency is the fitted concentration of half-maximal effect
# Outline: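 ATP-based luminescent viability (CellTiter-Glo, 30 min RT) after 16 h compound treatment at 37 C of p53RE-bla HCT-116 cells, seeded at 4,000 cells/well and rested 5 h before dosing.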
# [6] = qHTS assay for measurement of the activity of small molecule inhibitors on Zika virus induced Caspase-3 activity in human astrocytoma cells (AID 1224859)
# Outline: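 Luminescent caspase-3/7 read-out (30 min reagent, room temperature) in human SNB-19 cells infected 6 h with ZIKV (2 FFU/cell) after 1 h compound pre-incubation; Data were normalised to uninfected and infected wells.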
compound,measurement,setting,value
CN1[C@@H]2CC[C@H]1CC(OC(c1ccccc1)c1ccccc1)C2 (stereo not given in full),max response,[1],-0.265% and -8.62%
same,Potency,[2],inactive
CC(=O)O[C@H]1C[C@@]2(C)[C@@H](C[C@@H](O)[C@H]3[C@@]4(C)CC[C@@H](O)[C@@H](C)[C@@H]4CC[C@@]32C)/C1=C(\CCC=C(C)C)C(=O)O,max response,[1],-4.85%
same,Potency,[3],inactive
same,Potency,[2],inactive
O=C1CC[C@@H](C(=O)N2CSC[C@H]2C(=O)O)N1 ([pGlu]-[Thz]-OH),max response,[1],5.51%
same,Potency,[3],inactive
same,Potency,[2],inactive
O=C(O)Cc1ccc(-c2ccccc2)cc1,max response,[1],-0.327%
same,Potency,[3],inactive
same,Potency,[2],inactive
Cc1onc(-c2c(F)cccc2Cl)c1C(=O)N[C@@H]1C(=O)N2[C@@H]1SC(C)(C)[C@@H]2C(=O)O,max response,[1],16.8% and -3.16%
same,Potency,[3],inactive
same,Potency,[2],inactive
Nc1ccc([N+](=O)[O-])cc1O,max response,[1],-2.68%
same,max response,[4],3.96% and 2.89%
same,Potency,[5],inactive
same,Potency,[6],inactive
CCCCC[C@H](O)/C=C/[C@@H]1[C@@H](C/C=C\CCCC(=O)O)[C@@H](O)C[C@H]1O,max response,[1],-4.72% and 7.02%
same,Potency,[3],inactive
same,Potency,[2],inactive
CC[C@H]1OC(=O)[C@H](C)[C@@H](O[C@H]2C[C@@](C)(OC)[C@@H](O)[C@H](C)O2)[C@H](C)[C@@H](O[C@@H]2O[C@H](C)C[C@H](N(C)C)[C@H]2O)[C@](C)(O)C[C@@H](C)C(=O)[C@H](C)[C@@H](O)[C@]1(C)O,max response,[1],1.77% and 0.604%
same,Potency,[3],inactive
same,Potency,[2],inactive
CC(=O)[C@]1(O)Cc2c(O)c3c(c(O)c2[C@@H](O[C@H]2C[C@H](N)[C@H](O)[C@H](C)O2)C1)C(=O)c1c(O)cccc1C3=O,Potency,[1],5.62 µM (active)
same,Potency,[3],1.58 µM (active)
same,Potency,[2],20.6 µM (active)
CO[C@H]1C[C@@H]2CC[C@@H](C)[C@@](O)(O2)C(=O)C(=O)N2CCCC[C@H]2C(=O)O[C@H]([C@H](C)C[C@@H]2CC[C@@H](O)[C@H](OC)C2)CC(=O)[C@H](C)C=C(C)[C@@H](O)[C@@H](OC)C(=O)[C@H](C)C[C@H](C)/C=C/C=CC=C1C,Potency,[3],inactive
same,Potency,[2],inactive
Nc1ccc(O)c(C(=O)O)c1,max response,[1],11.4%
same,max response,[4],-0.669% and -7.83%
same,Potency,[5],inactive
same,Potency,[3],inactive
same,Potency,[2],inactive
CC[C@H]1OC(=O)[C@H](C)C(=O)[C@H](C)[C@@H](O[C@@H]2O[C@H](C)C[C@H](N(C)C)[C@H]2O)[C@](C)(OC)C[C@@H](C)C(=O)[C@H](C)[C@H]2N(CCCCn3cnc(-c4cccnc4)c3)C(=O)O[C@]12C,max response,[1],-5.82% and 15.9%
same,Potency,[3],inactive
same,Potency,[2],inactive
C=CCN1C(=O)C(CC(C)C)NC1=S (stereo not given),max response,[1],24.3% and -10.7%
same,Potency,[3],inactive
same,Potency,[2],inactive
CC1(C)[C@@H](O)CC[C@]2(C)[C@H]3C(=O)C=C4[C@@H]5C[C@@](C)(C(=O)O)CC[C@]5(C)CC[C@@]4(C)[C@]3(C)CC[C@@H]12,max response,[1],6.32% and -6.89%
same,Potency,[3],inactive
same,Potency,[2],inactive
O=C(O)[C@H](CC(=O)N1C[C@H]2CCCC[C@H]2C1)Cc1ccccc1,max response,[1],-8.96%
same,Potency,[3],inactive
same,Potency,[2],inactive
C[S+](CC[C@H](N)C(=O)O)C[C@H]1O[C@@H](n2cnc3c(N)ncnc32)[C@H](O)[C@@H]1O (stereo not given in full),max response,[1],6.19% and -10.1%
same,Potency,[3],inactive
same,Potency,[2],inactive
COC(=O)[C@H]1[C@H]2C[C@@H]3c4[nH]c5cc(OC)ccc5c4CCN3C[C@H]2C[C@@H](OC(=O)/C=C/c2cc(OC)c(OC)c(OC)c2)[C@@H]1OC,max response,[1],-0.068%
same,Potency,[3],inactive
same,Potency,[2],inactive
COc1cc(CNC(=O)CCCC/C=C/C(C)C)ccc1O,max response,[1],10.1%
same,max response,[4],-3.17% and -17.3%
same,Potency,[5],inactive
same,Potency,[3],inactive
same,Potency,[2],inactive
CN1CCN(c2cc3c(nn2)Oc2ccccc2N3C)CC1,max response,[1],-7.02%
same,Potency,[3],inactive
same,Potency,[2],inactive
CC1(C)[C@@H](O[C@H]2O[C@H](C(=O)O)[C@@H](O)[C@H](O)[C@H]2O[C@@H]2O[C@H](C(=O)O)[C@@H](O)[C@H](O)[C@H]2O)CC[C@]2(C)[C@H]3C(=O)C=C4[C@@H]5C[C@@](C)(C(=O)O)CC[C@]5(C)CC[C@@]4(C)[C@]3(C)CC[C@@H]12,max response,[1],1.42% and -3.92%
same,Potency,[3],inactive
same,Potency,[2],inactive
CN1[C@@H]2CC[C@H]1CC(OC(=O)C(CO)c1ccccc1)C2 (stereo not given in full),max response,[4],-4.41%
same,Potency,[5],inactive
same,Potency,[3],inactive
same,Potency,[2],inactive
COc1cc(/C=C/C(=O)CC(=O)/C=C/c2ccc(O)c(OC)c2)ccc1O,Potency,[3],inactive
same,Potency,[2],inactive
C=C(Nc1ccc(OCC)cc1)Nc1ccc(OCC)cc1,max response,[1],14.6% and 14.3%
same,Potency,[3],inactive
same,Potency,[2],inactive
CN(C)c1ccc(C(=C2C=CC(=[N+](C)C)C=C2)c2ccccc2)cc1,Potency,[4],3.55 µM (active)
same,Potency,[5],3.98 µM (active)
same,Potency,[6],inactive
CCCCCC[C@@H](O)C/C=C\CCCCCCCC(=O)O,max response,[1],10.3% and -5.91% and 3.41%
same,Potency,[3],inactive
same,Potency,[2],inactive
CC1(C)S[C@@H]2[C@H](NC(=O)[C@H](N)c3ccc(O)cc3)C(=O)N2[C@H]1C(=O)O,max response,[1],4.64% and 10.7%
same,Potency,[3],inactive
same,Potency,[2],inactive
O=C(O)[C@H](O)[C@@H](O)[C@H](O)[C@H](O)CO,max response,[1],-9.36% and 0.225%
same,max response,[4],-14.1%
same,Potency,[5],inactive
same,Potency,[3],inactive
same,Potency,[2],inactive
CC1(C)C[C@@H]1C(=O)N/C(=C\CCCCSC[C@H](N)C(=O)O)C(=O)O,max response,[1],3.26% and 5.48%
same,Potency,[3],inactive
same,Potency,[2],inactive
N=C1N=C(N)c2cc3ccccc3cc21,Potency,[4],44.7 µM (active)
same,Potency,[5],50.1 µM (active)
same,Potency,[6],inactive
CC1(C)S[C@@H]2[C@H](NC(=O)[C@H](NC(=O)N3CCN(S(C)(=O)=O)C3=O)c3ccccc3)C(=O)N2[C@H]1C(=O)O,max response,[1],9.5%
same,Potency,[3],inactive
same,Potency,[2],inactive
